The values that follow come from PubChem BioAssay (NCI).

This is part of a sample that, as a whole, favours compounds with a hit. Of some 83,000 tested, about 20% had one in any assay.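 In brief: 96-well plates, 48 h treatment, single concentration, percent growth endpoint.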 Unmarked numbers belong to inactive results. Active and inactive are the calls of the source. The calls were made as follows: active = growth percent below 10; inactive = the rest.

Some test systems named below: HCT-15 colon; HT29 colon; SNB-75 CNS; SNB-19 CNS; U251 CNS; PC-3 prostate; SK-MEL-5 melanoma; UACC-62 melanoma; LOX IMVI melanoma; SK-MEL-28 melanoma; SK-MEL-2 melanoma; EKVX NSCLC; SN12C renal; UO-31 renal; TK-10 renal; ACHN renal; CAKI-1 renal; A498 renal; CCRF-CEM leukemia; MOLT-4 leukemia.
Common to all, as to test: NCI-60 one-dose screen, 48 h (100 = growth as untreated, 0 = no growth, -100 = all killed)
Details in all cases: 10 µM unless noted

`C#CC#CC#CC#CC#CC#CC#CC#CCC1OCC(COC(=O)O[C@@H](C(=O)O[C@H]2C[C@@]3(O)[C@@H](OC(=O)c4ccccc4)[C@@H]4[C@]5(OC(C)=O)CO[C@@H]5C[C@H](O)[C@@]4(C)C(=O)[C@H](OC(C)=O)C(=C2C)C3(C)C)[C@@H](NC(=O)c2ccccc2)c2ccccc2)O1` (stereo not given in full): the growth in the test with HCT-15 colon is 66.8%; in the test on HT29 colon, 5.02% (active); in the test with SNB-75 CNS it was -25.2% (active); with SNB-19 CNS, 18.9%; in the test with U251 CNS, 17.9%; with PC-3 prostate it was 19.4%. Also, the growth with SK-MEL-5 melanoma is 23.4%; in the test on UACC-62 melanoma, 22.3%; in the test on LOX IMVI melanoma, 26.9%; in the test on SK-MEL-28 melanoma, 59.2%; in the test with SK-MEL-2 melanoma it was 30.9%; with EKVX NSCLC it was 45.5%. For the same compound, the growth is 21.4% in the test with SN12C renal; 81.7% with UO-31 renal; 48% in the test with TK-10 renal; 45.4% in the test with ACHN renal; 49.6% in the test on CAKI-1 renal; -8.03% (active) with A498 renal. For the same compound, the growth is 12.1% in the test on CCRF-CEM leukemia and 20.7% in the test on MOLT-4 leukemia.

Consider `O=C(/C=C\c1ccco1)/C=C/c1ccco1`, for which the growth with HCT-15 colon was 105%; in the test with HT29 colon, 108%; in the test with SNB-75 CNS, 94.5%; with SNB-19 CNS, 105%; in the test with U251 CNS, 104%; in the test with PC-3 prostate, 95.6%. Moreover, the growth was 101% in the test on SK-MEL-5 melanoma; 100% with UACC-62 melanoma; 96.8% with LOX IMVI melanoma; 110% in the test with SK-MEL-28 melanoma; 109% with SK-MEL-2 melanoma; 99.5% in the test on EKVX NSCLC. Besides, the growth was 97.7% in the test with SN12C renal; 76.3% in the test on UO-31 renal; 108% in the test with TK-10 renal; 110% in the test with ACHN renal; 107% in the test on CAKI-1 renal; 97.5% in the test on A498 renal. In addition, the results for the growth in the test on CCRF-CEM leukemia and with MOLT-4 leukemia were 8.75% (active) and 112%, respectively.

Regarding `C=CC(=O)N1CCN(c2ccc3cccc(NC(=O)c4cnc(C)cn4)c3n2)CC1`, the growth with HCT-15 colon was 21.3%; in the test on HT29 colon, 51.3%; in the test with SNB-75 CNS, 15.4%; in the test with SNB-19 CNS, 62.4%; with U251 CNS, 32.1%; in the test with PC-3 prostate it was 43.5%. The growth with SK-MEL-5 melanoma was 61.4%; with UACC-62 melanoma, 26.9%; in the test with LOX IMVI melanoma, 33.4%; with SK-MEL-28 melanoma, 68%; in the test with SK-MEL-2 melanoma, 29.7%; in the test with EKVX NSCLC it was 66.6%. Moreover, the growth is 9.63% (active) with SN12C renal; 0.645% (active) in the test on UO-31 renal; 23.2% with TK-10 renal; 5.43% (active) in the test with ACHN renal; 4.05% (active) in the test with CAKI-1 renal; -12.7% (active) with A498 renal. Also, the growth in the test on CCRF-CEM leukemia is 32.1%; with MOLT-4 leukemia, 35.7%.

On to `COc1ccc(-c2cc(-c3cc(OC)c(OC)c(OC)c3)c(C#N)c(=O)n2CCCCCC(=O)NO)cc1`, for which the growth in the test with HCT-15 colon is 71.7%; in the test with HT29 colon, 101%; in the test on SNB-75 CNS, 70.1%; with SNB-19 CNS it was 89.8%; in the test with U251 CNS, 81.9%; with PC-3 prostate, 89.4%. Besides, the growth in the test with SK-MEL-5 melanoma is 91.4%; with UACC-62 melanoma, 93.3%; with LOX IMVI melanoma, 78.7%; in the test with SK-MEL-28 melanoma, 109%; with SK-MEL-2 melanoma, 102%; in the test on EKVX NSCLC, 91.3%. Besides, the growth in the test on SN12C renal is 89.2%; in the test with UO-31 renal it was 62.4%; in the test with TK-10 renal, 106%; with ACHN renal it was 88.3%; in the test with CAKI-1 renal, 79.9%; in the test with A498 renal, 54%. Besides, the growth with CCRF-CEM leukemia was 85.7%; with MOLT-4 leukemia it was 96.6%.

Turning to `O=C(CCCCCCN1CC(=O)N2[C@@H](c3ccc(Cl)cc3)c3[nH]c4ccccc4c3C[C@H]2C1=O)NO`, the growth was 101% in the test with HCT-15 colon; 76.6% in the test with HT29 colon; 27.1% with SNB-75 CNS; 67.1% in the test on SNB-19 CNS; 71.1% in the test with U251 CNS; 43.5% with PC-3 prostate. In addition, the growth in the test on SK-MEL-5 melanoma was 61.8%; in the test with UACC-62 melanoma, 34.5%; in the test on LOX IMVI melanoma, -63.6% (active); in the test with SK-MEL-28 melanoma, 46.3%; with SK-MEL-2 melanoma, 80.7%; in the test with EKVX NSCLC it was 85.6%. Moreover, the growth was 65.7% in the test on SN12C renal; 59.7% in the test on UO-31 renal; 110% in the test on TK-10 renal; 78.8% in the test with ACHN renal; 60.9% in the test with CAKI-1 renal; 67.2% in the test on A498 renal. The growth is 18.7% with CCRF-CEM leukemia and 32.3% with MOLT-4 leukemia.

`COc1ccc(Cc2cnc(NC(=O)c3sc4ccccc4c3Cl)s2)cc1`: the growth in the test on HCT-15 colon is 15.9%; in the test with HT29 colon it was 8.15% (active); with SNB-75 CNS, 9.6% (active); in the test with SNB-19 CNS, 50.7%; in the test with U251 CNS it was 20.8%; in the test with PC-3 prostate, 31.5%. The growth with SK-MEL-5 melanoma is 27.8%; in the test on UACC-62 melanoma, 35.7%; with LOX IMVI melanoma it was 45.9%; in the test with SK-MEL-28 melanoma, 62.1%; with SK-MEL-2 melanoma, 43.9%; in the test with EKVX NSCLC, 40.8%. For the same compound, the growth in the test on SN12C renal was 28.7%; with UO-31 renal, 48.4%; with TK-10 renal, 63.1%; with ACHN renal, 41.3%; with CAKI-1 renal, 41.9%; in the test with A498 renal, 21.3%. Besides, the growth was 21% in the test with CCRF-CEM leukemia and 14.8% in the test with MOLT-4 leukemia.

Turning to `Nc1c(C(=O)Nc2cccc3ncccc23)sc2nc3c(cc12)C(=O)CCC3`, the growth in the test on HCT-15 colon is 52.9%; in the test with HT29 colon, 35.9%; with SNB-75 CNS, 43.7%; with SNB-19 CNS, 38%; with U251 CNS, 57.5%; in the test on PC-3 prostate, 35.1%. Also, the growth is 30.3% with SK-MEL-5 melanoma; 17.8% with UACC-62 melanoma; 55% in the test on LOX IMVI melanoma; 49% in the test on SK-MEL-28 melanoma; 36.3% in the test with SK-MEL-2 melanoma; 58.6% with EKVX NSCLC. For the same compound, the growth is 60.8% in the test with SN12C renal; 58.3% in the test on UO-31 renal; 76.8% in the test with TK-10 renal; 52% in the test with ACHN renal; 58.8% in the test with CAKI-1 renal; 4.53% (active) with A498 renal. Moreover, the growth with CCRF-CEM leukemia is 30.5%; in the test on MOLT-4 leukemia, 66.6%.
